This note sets out measurements from PubChem BioAssay.

Activity calls are given as the source filed them.

Assay [1] relates to Human papillomavirus type 1a protein E7 (residues 44-93). As to the kind of experiment: small molecules binding HPV E7 44-93 – biochemical, small-molecule microarray, residues 44-93, 635 nm fluorescence, primary screen (AID 1108).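 Note: E7 fragment applied at 1 µg/mL in TBST for 1 h at 4 C; score combines spot fluorescence with its signal to noise ratio.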 Particulars: fluorescence 635 nm, higher = more signal.
Assay [2] can be described thus: hepatitis C replication reporter changes, two-sided – Huh7 cells, luciferase reporter, HCV replication inhibitor project, primary screen (AID 1109).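 Note: huh7 hepatoma cells harbouring a luciferase neomycin HCV replicon reporter; luciferase luminescence as measure of HCV replicon replication; test concentration not given here.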 Particulars: Huh7 HCV replicon luciferase reporter, 48 h; higher = more signal. A general note: A reporter such as luciferase makes a cellular process visible.
In assay [3] the target is Left-right determination factor 2 (Homo sapiens) (UniProt O00292). The assay can be described thus: small molecules binding LEFTY2 protein – biochemical, small-molecule microarray, 635 nm fluorescence scan, primary screen (AID 1110). Particulars: higher = more signal.
For assay [4], the target named is Calmodulin-1 (Homo sapiens) (UniProt P0DP23). As to the kind of experiment: small molecules binding calmodulin-1 with EGTA – biochemical, small-molecule microarray, Cy5-labelled CALM1, profiling panel (AID 1111).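 Note: labelled calmodulin applied in Tris saline Tween buffer holding calcium plus EGTA and DTT.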 Particulars: Cy5-CALM1 binding fluorescence, higher = more signal.
Assay [5] shares this target. The assay can be described thus: small molecules binding Ca-loaded calmodulin-1 – biochemical, small-molecule microarray, Cy5-labelled CALM1, plus calcium, artefact control for SMM control-protein annotation, profiling panel (AID 1112).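 Note: score merges spot fluorescence with signal to noise from triplicate slides.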 Particulars: Cy5-CALM1 binding fluorescence, higher = more signal.
Assay [6] is described as follows: probe aWnt5a binding to arrayed compounds – biochemical, biotinylated probe, 635/667 nm fluorescence, primary screen (AID 1113).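 Note: score merges 667 nm fluorescence intensity with signal-to-noise per printed feature.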 Particulars: small-molecule microarray, higher = more signal.
Assay [7] is described as follows: probe aShh binding to arrayed compounds – biochemical, biotinylated probe, 635/667 nm fluorescence, primary screen (AID 1114).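 Note: probe is biotin-labelled aShh protein from a stem cell growth factor screen; measures binding of labelled protein to compounds printed on the slide; score merges feature fluorescence at 667 nm with signal-to-noise.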 Particulars: small-molecule microarray, higher = more signal.
Assay [8] in a line: probe aNog binding to arrayed compounds – biochemical, biotinylated probe, 635/667 nm fluorescence, primary screen (AID 1115).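 Note: probe is biotinylated aNog protein used at 0.15 µg/mL for 1 h at 4 C; z-score combines 667 nm fluorescence of each spot with its signal to noise.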 Particulars: small-molecule microarray, higher = more signal.
In assay [9] the target is Torsin-1A-interacting protein 1 (Homo sapiens) (UniProt Q5JTV8). As to the kind of experiment: compound microarray binding of lysate hLAP1 – cell lysate, small-molecule microarray, COS7 lysate, 635/667 nm fluorescence, primary screen (AID 1116). Particulars: 635 nm fluorescence, higher = more signal.
For assay [10], the target named is Alpha-bungarotoxin (Bungarus multicinctus) (UniProt P60615). As to the kind of experiment: compounds binding labelled alpha-BTX control protein – biochemical, small-molecule microarray, Alexa647 label, 635/667 nm fluorescence, artefact control for SMM control protein annotation, profiling panel (AID 1117). Particulars: alpha-BTX-A647 binding fluorescence, higher = more signal.

The target of a further assay is Albumin (Bos taurus) (UniProt P02769). The assay can be described thus: compounds binding labelled BSA control protein – biochemical, small-molecule microarray, Alexa647 label, 635/667 nm fluorescence, artefact control for SMM control protein annotation, profiling panel (AID 1118).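 Note: score merges 667 nm emission intensity and signal-to-noise per printed compound spot.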 Particulars: BSA-A647 binding, fluorescence 635 nm, higher = more signal.
Assay [11] can be described thus: probe aXIP binding to arrayed compounds – biochemical, NeuroSMM set, 635/667 nm fluorescence, primary screen (AID 1119).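 Note: probe is the protein aXip251-270 applied at 1 µg/mL to compound-printed slides; binding of probe to printed compounds measured as 667 nm fluorescence plus signal to noise.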 Particulars: small-molecule microarray, higher = more signal, called active from +8 up or from −8 down.
Assay [12] is described as follows: probe aNOTCH3 binding on compound microarray – biochemical, small-molecule microarray, 635/667 nm fluorescence, primary screen (AID 1120).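 Note: probe is a biotin-tagged antibody raised against NOTCH3 rather than NOTCH3 protein; score merges spot fluorescence near 667 nm with spot signal to noise.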 Particulars: higher = more signal.
The nature of assay [13]: probe aNOTCH2 binding on compound microarray – biochemical, small-molecule microarray, 635/667 nm fluorescence, primary screen (AID 1121).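 Note: score merges feature fluorescence read at 667 nm with its signal to noise.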 Particulars: higher = more signal.
The target of assay [14] is Carbonic anhydrase 2 (Homo sapiens) (UniProt P00918). The assay can be described thus: compounds binding carbonic anhydrase 2 – biochemical, small-molecule microarray, Alexa647-labelled CAII, profiling panel (AID 1122). Particulars: CAII-A647 binding fluorescence, higher = more signal.
Assay [15] in a line: COS7 lysate on small-molecule microarray, probe aHis, 635 nm (AID 1123).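 Note: z-score combines 667nm fluorescence intensity with signal-to-noise per printed compound spot.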 Particulars: COS7 cell lysate, fluorescence, higher = more signal.
Assay [16] in a line: probe aLAP1 signal on lysate-treated microarray – cell lysate, small-molecule microarray, COS7 lysate, primary screen (AID 1124).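 Note: lysate comes from COS7 cells expressing LAP1 and is applied at 0.3 µg/mL; score merges spot fluorescence near 667 nm with signal-to-noise over triplicate slides.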 Particulars: probe aLAP1, fluorescence, higher = more signal.
A further assay has as its system Sam68 (KHDRBS1). As to the kind of experiment: compounds binding KHDRBS1 protein – biochemical, small-molecule microarray, 635 nm fluorescence, primary screen (AID 1125).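 Note: score merges 667 nm channel intensity with signal to noise over triplicate slides.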 Particulars: higher = more signal.
Assay [17] deals with Chordin-like protein 2 (CHRDL2). The assay can be described thus: compounds binding chordin-like 2 – biochemical, small-molecule microarray, 635 nm fluorescence, primary screen (AID 1126).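 Note: printed compound slides probed with Chrdl2 protein at 4 µg/mL for 1 h at 4 C; score merges 667 nm emission intensity with signal to noise over three replicate slides.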 Particulars: fluorescence 635 nm, higher = more signal.
Assay [18] has as its target Concanavalin-A (Canavalia ensiformis) (UniProt P02866). The assay can be described thus: compounds binding concanavalin A lectin – biochemical, small-molecule microarray, Alexa647 label, 635 nm, artefact control for SMM control protein annotation, primary screen (AID 1127).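 Note: z combines 667 nm emission intensity with signal-to-noise across three replicate slides.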 Particulars: ConA-A647 binding fluorescence, higher = more signal.

Chain of Alpha-bungarotoxin (Bungarus multicinctus) (P60615 whole entry, looked up): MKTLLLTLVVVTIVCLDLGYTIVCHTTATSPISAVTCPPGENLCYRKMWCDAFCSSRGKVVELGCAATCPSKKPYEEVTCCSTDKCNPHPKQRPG
Chain of Torsin-1A-interacting protein 1 (Homo sapiens) (Q5JTV8 whole entry, looked up): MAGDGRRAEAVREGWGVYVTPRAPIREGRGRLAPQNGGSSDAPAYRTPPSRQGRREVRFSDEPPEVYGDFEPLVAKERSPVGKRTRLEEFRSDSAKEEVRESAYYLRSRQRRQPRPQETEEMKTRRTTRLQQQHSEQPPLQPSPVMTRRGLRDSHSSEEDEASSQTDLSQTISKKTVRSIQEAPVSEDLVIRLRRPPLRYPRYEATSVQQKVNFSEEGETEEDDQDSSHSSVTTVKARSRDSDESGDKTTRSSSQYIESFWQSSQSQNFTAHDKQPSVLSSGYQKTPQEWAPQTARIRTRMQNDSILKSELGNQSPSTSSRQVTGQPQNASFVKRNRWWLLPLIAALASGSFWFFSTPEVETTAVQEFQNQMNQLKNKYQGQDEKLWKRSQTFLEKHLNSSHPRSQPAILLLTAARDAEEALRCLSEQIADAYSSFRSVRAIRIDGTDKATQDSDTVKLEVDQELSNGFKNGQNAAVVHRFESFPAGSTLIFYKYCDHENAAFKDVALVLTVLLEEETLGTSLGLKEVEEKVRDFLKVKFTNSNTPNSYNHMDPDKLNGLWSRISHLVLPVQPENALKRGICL
Chain of Left-right determination factor 2 (Homo sapiens) (O00292 whole entry, looked up): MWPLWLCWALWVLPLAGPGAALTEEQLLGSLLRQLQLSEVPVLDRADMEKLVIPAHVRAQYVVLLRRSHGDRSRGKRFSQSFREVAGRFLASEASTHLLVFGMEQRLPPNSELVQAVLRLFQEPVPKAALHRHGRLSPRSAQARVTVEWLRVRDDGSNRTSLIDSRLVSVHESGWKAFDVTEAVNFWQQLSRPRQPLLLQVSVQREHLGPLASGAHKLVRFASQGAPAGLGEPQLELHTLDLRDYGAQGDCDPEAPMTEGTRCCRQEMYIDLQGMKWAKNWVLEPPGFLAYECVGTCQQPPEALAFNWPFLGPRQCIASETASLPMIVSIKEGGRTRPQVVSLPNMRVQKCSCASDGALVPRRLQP
Chain of Concanavalin-A (Canavalia ensiformis) (P02866 whole entry, looked up): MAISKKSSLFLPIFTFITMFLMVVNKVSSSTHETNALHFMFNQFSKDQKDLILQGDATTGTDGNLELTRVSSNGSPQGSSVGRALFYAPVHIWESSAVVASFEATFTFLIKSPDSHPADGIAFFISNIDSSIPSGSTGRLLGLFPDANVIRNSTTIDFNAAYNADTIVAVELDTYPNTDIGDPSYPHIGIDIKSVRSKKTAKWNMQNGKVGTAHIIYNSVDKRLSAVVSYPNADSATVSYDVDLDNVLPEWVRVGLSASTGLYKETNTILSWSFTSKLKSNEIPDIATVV
Chain of Albumin (Bos taurus) (P02769 whole entry, looked up): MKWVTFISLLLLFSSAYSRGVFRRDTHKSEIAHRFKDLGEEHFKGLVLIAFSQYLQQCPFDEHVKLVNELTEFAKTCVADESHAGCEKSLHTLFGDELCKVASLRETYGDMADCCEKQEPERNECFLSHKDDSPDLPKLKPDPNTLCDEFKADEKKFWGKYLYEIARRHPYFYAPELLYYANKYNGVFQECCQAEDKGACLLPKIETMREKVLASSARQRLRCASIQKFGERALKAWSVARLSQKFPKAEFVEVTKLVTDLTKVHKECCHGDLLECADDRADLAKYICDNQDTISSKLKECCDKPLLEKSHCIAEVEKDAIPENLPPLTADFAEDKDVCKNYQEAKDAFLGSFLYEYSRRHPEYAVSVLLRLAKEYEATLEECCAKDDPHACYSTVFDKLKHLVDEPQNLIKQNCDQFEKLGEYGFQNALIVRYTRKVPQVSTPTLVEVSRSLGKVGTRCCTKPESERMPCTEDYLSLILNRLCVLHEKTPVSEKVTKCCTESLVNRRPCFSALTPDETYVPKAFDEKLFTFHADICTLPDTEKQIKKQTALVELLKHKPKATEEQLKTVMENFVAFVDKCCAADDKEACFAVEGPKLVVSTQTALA

As to `COCCOC(=O)N1C(=O)[C@@]2(c3cc(C#Cc4ccc(OC)cc4)ccc31)[C@H](C(=O)N1CCc3cc(OC)c(OC)cc3C1)[C@H]1C(=O)O[C@H](c3ccccc3)[C@H](c3ccccc3)N1[C@@H]2c1ccc(OCCO)cc1`, the composite z-score in [1] was 0.577; in assay [3] it was 0.516; in assay [4], 1.24; in assay [5], 0.897; in assay [6] it was -0.0482; in [7], -0.138. The composite z-score in assay [8] was 0.0637; in assay [9], 0.247; in assay [10] it was 1.41; with Albumin (Bos taurus) it was -0.121; in assay [12] it was 0.0271; in [13], -0.149. Also, the composite z-score is 0.22 in assay [14]; -0.0346 in [15]; 0.0459 in assay [16]; 1.23 in the assay on Sam68 (KHDRBS1); 0.598 in assay [17]; 1.09 in [18]. In [2], this compound had a z-score of -0.195. Also, in assay [11], the composite Z-score is -0.527 (inactive).

As to `O=C1CSC(c2cccc([N+](=O)[O-])c2)N1c1ccccc1` (stereo not given), the composite z-score is 0.551 in assay [1]; 0.688 in [3]; 0.331 in assay [4]; -0.071 in assay [5]; -0.135 in [6]; -0.221 in [7]. Moreover, the composite z-score in assay [8] is -0.073; in assay [9], 0.273; in [10] it was 0.163; with Albumin (Bos taurus) it was 0.0623; in [12], -0.0647; in [13], -0.172. In addition, the composite z-score in assay [14] worked out at 0.153; in [15], 0.523; in assay [16] it was 0.537; with Sam68 (KHDRBS1), 0.557; in assay [17], 0.286; in assay [18] it was 0.612. In assay [2], the z-score is -1.16. Also, in assay [11], the composite Z-score was 0.0045 (inactive).

Turning to `COC(=O)[C@@]1(Cc2ccc(F)cc2)[C@H]2c3cc(C(=O)N(C)C)n(CCSCCO)c3C[C@H]2CN1C(=O)c1ccccc1`, the composite z-score in assay [1] was 0.0689; in assay [3], -0.293; in [4], 2.32; in assay [5] it was 0.559; in [6], -0.0977; in assay [7], 0.123. The composite z-score in [8] was 1.6; in assay [9] it was 0.51; in assay [10], 0.224; with Albumin (Bos taurus), 1.04; in assay [12], 0.0179; in assay [13] it was -0.0568. Moreover, the composite z-score in assay [14] was 0.726; in [15] it was 2.15; in [16], 0.96; in the assay with Sam68 (KHDRBS1) it was 0.584; in assay [17] it was 0.191; in [18] it was -0.103. In assay [2], this compound came in with a z-score of -0.663. Further, the composite Z-score in [11] was 0.116 (inactive).

As to `COC(=O)[C@@]1(Cc2ccccc2)[C@H]2c3cc(C(=O)N4CCCC4)n(Cc4ccccc4)c3C[C@H]2CN1C(=O)c1ccccc1`, the composite z-score is 1.45 in assay [1]; -0.347 in assay [3]; 1.42 in assay [4]; 0.168 in assay [5]; 0.0362 in assay [6]; 0.356 in [7]. Further, the composite z-score in assay [8] was determined as 1.48; in assay [9], 0.55; in [10], 0.401; in the assay with Albumin (Bos taurus) it was 0.76; in assay [12], 0.591; in [13], 0.302. For the same compound, the composite z-score in [14] was 0.637; in assay [15], 2.36; in assay [16], -0.0361; in the assay on Sam68 (KHDRBS1), 0.5; in assay [17], -0.883; in assay [18] it was 0.914. Further, the z-score in [2] was -2.45. Moreover, the composite Z-score in [11] was 0.689 (inactive).

For the compound `COc1ccc(C(=O)Nc2ccc(CN3C(=O)[C@@]4(O[C@@H](CC(=O)N5Cc6ccccc6C[C@H]5CO)[C@H]([Si](C)(C)c5ccc(OC)cc5)[C@H]4C)c4ccccc43)cc2)cc1`, the composite z-score was 1.1 in assay [1]; 0.804 in assay [3]; 0.0063 in assay [4]; -0.613 in assay [5]; -0.119 in assay [6]; 0.0121 in assay [7]. Also, the composite z-score in assay [8] is -0.24; in assay [9], 1.21; in [10], 1.3; with Albumin (Bos taurus) it was 0.604; in assay [12], -0.137; in [13], -0.153. For the same compound, the composite z-score in [14] stood at 0.55; in assay [15], 2.26; in assay [16] it was 0.226; in the assay with Sam68 (KHDRBS1), 1.27; in assay [17] it was 1.18; in assay [18] it was 0.965. The compound further came in with a z-score in assay [2] of -3.84. In addition, the composite Z-score in assay [11] is -0.086 (inactive).

Turning to `COCCOC(=O)N1C(=O)[C@@]2(c3cc(C#Cc4ccc(OC)cc4)ccc31)[C@H](C(=O)N1CCc3cc(OC)c(OC)cc3C1)[C@H]1C(=O)O[C@H](c3ccccc3)[C@H](c3ccccc3)N1[C@@H]2c1ccc(O)cc1`, the composite z-score in assay [1] was 1.13; in assay [3], 0.582; in [4], 0.111; in [5], -0.575; in [6] it was 0.0088; in [7], 0.191. The composite z-score was -0.407 in assay [8]; 0.575 in assay [9]; 1.78 in [10]; -0.237 with Albumin (Bos taurus); 0.436 in [12]; 0.357 in assay [13]. The composite z-score in [14] came to 0.282; in assay [15], 0.853; in assay [16] it was 0.844; with Sam68 (KHDRBS1), 1.28; in [17] it was 0.805; in [18], 1.16. This compound also yielded a z-score in assay [2] of -0.246. Besides, the composite Z-score in assay [11] was -0.0164 (inactive).
